# Screens from PubChem BioAssay.
# Shown is part of a subset that was picked to be rich in hits.
# Dicer processing: human Dicer pre-microRNA cleavage inhibition | Q9UPY3 | cat-ELCCA pre-miR-21 Dicer processing, chemiluminescence; stronger effect = higher value | z-score at 25 µM | 47,000 tested, 6% active; in the data active = z-score above about 3, passing the limit was not always enough;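 also: plate controls were vehicle for no effect and no enzyme for full effect; higher signal means more uncleaved substrate so more Dicer inhibition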
# Target sequence (Q9UPY3 whole entry, looked up): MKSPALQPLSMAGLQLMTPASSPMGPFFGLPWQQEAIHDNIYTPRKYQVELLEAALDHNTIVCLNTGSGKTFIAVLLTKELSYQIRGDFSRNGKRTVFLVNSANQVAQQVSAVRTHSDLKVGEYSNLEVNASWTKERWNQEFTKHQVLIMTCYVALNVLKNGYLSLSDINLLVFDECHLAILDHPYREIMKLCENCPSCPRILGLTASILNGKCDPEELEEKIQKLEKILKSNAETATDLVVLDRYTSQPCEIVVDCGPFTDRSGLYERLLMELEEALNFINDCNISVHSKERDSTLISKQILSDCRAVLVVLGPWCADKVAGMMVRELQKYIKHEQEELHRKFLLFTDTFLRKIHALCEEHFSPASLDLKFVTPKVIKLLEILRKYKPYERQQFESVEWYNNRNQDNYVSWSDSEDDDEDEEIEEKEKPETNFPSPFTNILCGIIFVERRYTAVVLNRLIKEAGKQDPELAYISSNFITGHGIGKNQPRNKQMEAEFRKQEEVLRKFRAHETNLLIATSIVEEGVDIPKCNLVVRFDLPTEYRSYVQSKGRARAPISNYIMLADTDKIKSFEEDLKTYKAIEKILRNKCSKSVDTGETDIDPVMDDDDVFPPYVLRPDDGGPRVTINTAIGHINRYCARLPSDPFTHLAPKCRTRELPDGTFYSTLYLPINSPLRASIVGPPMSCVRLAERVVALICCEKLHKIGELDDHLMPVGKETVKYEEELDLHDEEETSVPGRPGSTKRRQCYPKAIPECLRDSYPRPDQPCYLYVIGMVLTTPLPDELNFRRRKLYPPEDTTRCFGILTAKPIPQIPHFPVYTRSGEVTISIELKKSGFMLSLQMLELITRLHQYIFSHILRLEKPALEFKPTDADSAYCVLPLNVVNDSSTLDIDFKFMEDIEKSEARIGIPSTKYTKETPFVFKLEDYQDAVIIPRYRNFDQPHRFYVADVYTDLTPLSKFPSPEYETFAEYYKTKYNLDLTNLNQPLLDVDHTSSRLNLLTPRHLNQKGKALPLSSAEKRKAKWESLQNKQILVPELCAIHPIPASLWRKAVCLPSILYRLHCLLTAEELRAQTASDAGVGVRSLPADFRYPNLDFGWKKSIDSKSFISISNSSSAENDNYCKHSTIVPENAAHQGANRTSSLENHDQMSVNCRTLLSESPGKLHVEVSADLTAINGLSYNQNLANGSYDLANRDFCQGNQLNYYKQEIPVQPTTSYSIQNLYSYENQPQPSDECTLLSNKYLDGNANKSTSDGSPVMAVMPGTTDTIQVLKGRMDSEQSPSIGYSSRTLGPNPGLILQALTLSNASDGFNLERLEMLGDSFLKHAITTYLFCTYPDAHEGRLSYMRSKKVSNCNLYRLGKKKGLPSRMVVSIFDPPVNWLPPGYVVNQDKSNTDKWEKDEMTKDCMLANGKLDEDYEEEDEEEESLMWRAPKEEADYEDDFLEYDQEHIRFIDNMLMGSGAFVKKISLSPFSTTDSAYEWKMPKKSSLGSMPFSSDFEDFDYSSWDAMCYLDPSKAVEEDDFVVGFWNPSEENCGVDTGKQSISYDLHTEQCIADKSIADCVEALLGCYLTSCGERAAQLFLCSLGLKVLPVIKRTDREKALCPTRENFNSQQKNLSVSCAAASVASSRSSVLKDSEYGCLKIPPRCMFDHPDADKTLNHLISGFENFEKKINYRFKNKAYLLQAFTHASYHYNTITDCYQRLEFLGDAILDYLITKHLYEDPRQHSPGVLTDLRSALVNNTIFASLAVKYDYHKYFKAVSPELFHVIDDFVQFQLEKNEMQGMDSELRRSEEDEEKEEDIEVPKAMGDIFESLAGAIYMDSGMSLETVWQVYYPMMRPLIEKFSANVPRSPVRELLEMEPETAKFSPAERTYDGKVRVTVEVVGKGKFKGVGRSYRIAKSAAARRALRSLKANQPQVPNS
# * hit, by the source's call.
SMILES,Dicer processing
N#Cc1c(-c2ccc(Cl)cc2Cl)nn(-c2ccc([N+](=O)[O-])cc2)c1N,-1.12
Cc1ccc(/C(O)=C2/C(=O)C(=O)N(c3cccnc3)C2c2cccc(F)c2)cc1 (centres undefined),-0.62
O=C(/C=N/Nc1ccccc1)Nc1ccccc1C(=O)O,-0.14
O=C1c2cccc3cccc(c23)C(=O)N1c1ccc(Cl)cc1,6.03*
CCOC(=O)C1=C(C)N(c2ccccc2)C(=O)C1,1.99
Cc1nnc(N2C(=O)C(O)=C(C(=O)c3cccs3)C2c2ccc(Cl)cc2)s1 (centres undefined),0.95
Cc1cc(C(F)(F)F)n2nc(-c3ccc(Cl)cc3)cc2n1,-0.29
CN(C)NC(=O)NC(=O)c1ccc(Oc2cc(Cl)cc(Cl)c2)c([N+](=O)[O-])c1,-0.73
COc1ccc(CNCc2cc(OC)ccc2OC)cc1,1.32
O=C1c2oc3ccccc3c(=O)c2C(c2ccc(O)cc2)N1Cc1ccccc1Cl (centres undefined),1.01
COc1ccc(C2C(C(=O)OC(C)C)=C(C)NC3=C2C(=O)CCC3)cc1 (centres undefined),-1.54
Clc1ccc(-c2nc3cc(NCc4cccs4)ccc3o2)cc1,-0.22
O=C1/C(=C/c2ccc(Cl)cc2)N=C(c2ccccc2)N1CCc1ccc(Cl)cc1,4.24*
Cc1cccc(NC(c2ccccc2)c2ccc3ccc(C)nc3c2O)n1 (centres undefined),1.67
Oc1ccccc1/C=N/NC(=S)NC1CC2CC1C1C=CCC21 (centres undefined),3.83*
Cc1ccc(-c2nnc(NCc3ccccc3)c3ccccc23)cc1S(N)(=O)=O,0.17
COC(=O)c1c(-c2c(Cl)cccc2Cl)noc1NC(=O)NCc1cccs1,-0.32
O=C(O)c1cc(C(F)(F)F)ccc1Cl,2.12
CN(C)c1ccc(C=C(c2ccc(N)cc2)c2ccc(N)cc2)cc1,6.36*
Cc1ccc(-c2cn3c4ccccc4nc3n2CCCN2CCCCC2)cc1,2.85
COCCNC(=O)c1nn2c(c1Cl)NC(c1ccc(Br)cc1)CC2C(F)(F)F (centres undefined),2.71
CCOC(=O)c1cnc(Nc2ccccc2)nc1C(F)(F)F,-0.23
O=C(O)C1C2C=CC3(CN(CCc4ccccc4)C(=O)C13)O2 (centres undefined),-0.96
CCOC(=O)C1=C(C)Nc2nc3ccccc3n2C1/C=C/c1ccccc1 (centres undefined),3.83*
Cc1cc2n(n1)C(c1ccsc1)Nc1c(C)cccc1-2 (centres undefined),-0.46
SMILES,Dicer processing
COc1ccc(C2C3CCc4ccccc4C3=NN2CCOC(=O)Nc2ccc(Cl)cc2)cc1 (centres undefined),1.62
Nc1ccc(N(c2ccccc2)c2ccc(N)cc2)cc1,-0.2
Cn1nc(NC(=O)COCC(=O)O)c2ccccc21,1.43
Clc1ccc(-c2nc3cc(CN4CCCCC4)ccc3o2)cc1,4.3*
COc1cc(CO)c(C2(C(=O)O)CCCC2)cc1OC,-1.68
CS(=O)(=O)NCCc1ccncc1,0.42
C/C(=N\NC(=S)NCC1CCCO1)c1cccs1 (centres undefined),0.73
O=[N+]([O-])C1=Cc2ccccc2OC1c1ccccc1Cl (centres undefined),2.49
Cc1nnc(NC(=O)CSc2nnc3c4ccccc4n(C)c3n2)s1,1.08
CN(C)c1ccc(-c2nnc(-c3ccccc3)o2)cc1,4.23*
CCCCC(=O)N(c1ccc2oc(=O)sc2c1)S(=O)(=O)c1ccc(OC)c(OC)c1,3.86*
CCO/C=C1\C(=O)N(c2ccccc2)C(=O)c2cc(OC)ccc21,3.3*
O=C(c1ccccc1)N1CCN(C2=NS(=O)(=O)c3ccccc32)CC1,7.05
c1ccc(-c2nc(Nc3ccc4c(c3)OCCO4)c3ccccc3n2)cc1,5.41*
Cc1c(S(=O)(=O)Nc2ccc3[nH]ccc3c2)sc2ccc(Cl)cc12,3.48*
CN(C)CCNC(=O)N1c2ccccc2Sc2ccccc21,-0.21
COc1ccc(OC)c(CN2CCN(Cc3ccc(SC)cc3)CC2)c1,2.18
COC(=O)c1ccc(C2c3c(oc4ccccc4c3=O)C(=O)N2c2ccc(C)cn2)cc1 (centres undefined),0.93
COC(=O)c1ccc(CNC(C)(C)C)o1,1.8
Cc1ccc2oc(-c3cc(N)ccc3Cl)nc2c1,2.71
NNC(=O)c1nn(-c2ccccc2)c(=O)cc1O,2.48
O=[N+]([O-])c1ccccc1N1CCC(CCCC2CCN(c3ccccc3[N+](=O)[O-])CC2)CC1,1.86
O=C1/C(=C/c2ccc(Cl)cc2)C(c2ccccc2)Oc2ccccc21 (centres undefined),-0.94
OCCN1CCN(CCCN2c3ccccc3Sc3ccc(Cl)cc32)CC1,31.9
COc1ccc(-c2nc3n(n2)C(c2ccc(OC)c(OC)c2)C2=C(CCCC2=O)N3)cc1OC (centres undefined),-0.72
SMILES,Dicer processing
COc1ccccc1-c1c(C(F)(F)F)oc2cc(OCC(=O)OCC(C)C)ccc2c1=O,5.6
Cc1cc(Sc2ccc(C(F)(F)F)cc2[N+](=O)[O-])c(Cl)cc1Cl,-0.53
CC(C)(C)C(=O)/C(C#N)=C/c1ccc(C(F)(F)F)cc1,3.16*
COc1cccc(C(Nc2cc(C)ccn2)c2ccc3ccc(C)nc3c2O)c1 (centres undefined),6.83*
O=C(c1ccco1)c1coc2ccc(O)cc12,5.53*
COC(=O)c1cn(CC(=O)N2CCOCC2)c2ccccc12,5.95*
O=C(c1ccccc1)c1ccc2c(c1)OCCO2,-1.09
Cc1cccc(NCN2C(=O)CCC2=O)n1,-0.35
Cc1ccc(C(=O)CC2(O)C(=O)N(C(C)C)c3ccccc32)cc1 (centres undefined),-0.38
O=C1CCCC2=C1C(c1ccc(O)c(Cl)c1)C1=C(CCCC1=O)N2,0.1
C/C(=N/OC(=O)Nc1ccccc1C)c1ccc2c(c1)CCO2,1.98
COC(=O)c1scc(C)c1-n1c(C)ccc1C,-1.39
Cn1c(CSCc2nc(-c3ccc(Cl)cc3)cs2)nnc1SCC(=O)Nc1ccc(Cl)cc1,-0.37
O=C(Nc1ccc2oc(-c3cccc(Cl)c3)nc2c1)c1ccc([N+](=O)[O-])o1,7.04
Cc1nc2ccccn2c1-c1csc(Nc2ccc(Cl)cc2)n1,7.06*
S=c1[nH]nc2nc(-c3ccccc3)c(-c3ccccc3)nn12,-0.34
O=c1cc(O)c2cccc3c4ccccc4n1c23,0.96
Cc1ccc2oc3c(c(=O)c2c1)C(c1cccc(O)c1)N(Cc1ccccc1)C3=O (centres undefined),1.15
CC(C)N1C(=O)C(O)(CC(=O)c2ccc3c(c2)OCCO3)c2ccccc21 (centres undefined),-0.38
COc1ccc(C2Nc3ccccc3-c3nnc(SC)nc3O2)cc1OC (centres undefined),2.44
C=CCn1nc2sc3ccccc3n2c(=O)c1=O,1.15
COC(=O)C1=C(C)NC2=C(C(=O)CC(c3ccccc3OC)C2)C1c1ccc(C(=O)OC)cc1 (centres undefined),-0.49
CCC(=O)Nc1sc2c(c1C(=O)Nc1ccc(Cl)cc1)CCC2,0.55
CC(C)OC(=O)CSc1nc2ccccc2[nH]1,-0.48
Cc1nn(C)c(=O)c2noc(/C=C/c3ccc(Cl)c(Cl)c3)c12,-0.86
N#C/C(=C\Nc1ccc(Cl)cn1)S(=O)(=O)c1ccccn1,-2.11
CCCN(CCC)CC(O)COc1ccc2ccccc2c1 (centres undefined),1.26
Cc1ccc2c(c1)sc1ncc(NC(=O)c3ccc(Cl)cc3)c(=O)n12,-1.01
